This is an account of results in PubChem BioAssay (Tox21).

Values without a mark were called inactive. Records with an inconclusive call do not appear. The source made the active and inactive calls. Unless noted, the call rests on the fitted dose curve; in most records, active means well fitted curve in the direction sought with a large enough effect in the repeat runs; inconclusive means weak or mixed curves; inactive means no such curve, though single readings can be large; an effect the other way counts as inactive or inconclusive.

In assay [1] the target is Luciferin 4-monooxygenase (Photinus pyralis) (UniProt P08659). The experiment in a line: qHTS assay to identify small molecule inhibitors of firefly luciferase (AID 1224835). Further: series mostly up to about 120 µM; nearly all actives have a fitted effect of over 25% in size. In outline: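 Quantitative HTS format; KM concentrations of both substrates. Purified P. pyralis FLuc activity quantified from luminescence images.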
(In general: Quantitative high-throughput screening tests each substance at several concentrations.)

Assay [2] can be described thus: qHTS assay to identify small molecule agonists of the constitutive androstane receptor (CAR) signaling pathway - cell viability counter screen (AID 1224836). Further: series mostly up to about 92 µM; nearly all actives have a fitted effect of over 45% in size. The gist of the method: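 HepG2-CYP2B6-hCAR, 2500 cells/well, 4 h pre-incubation; cpd 15 conc + PK11195 0.75 uM final; 23 h, 37 C/5% CO2; CellTiter-Fluor, fluorescence.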
A short description of assay [3]: qHTS assay to identify small molecule antagonists of the constitutive androstane receptor (CAR) signaling pathway - cell viability counter screen (AID 1224837). Further: series mostly up to about 92 µM; nearly all actives have a fitted effect of over 45% in size. In outline: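 HepG2-CYP2B6-hCAR cells, 2500/well, 4 hr pre-incubation; compound titration, 15 conc.; CITCO 50 nM final; 23 hr, 37 C/5% CO2; CellTiter-Fluor, fluorescence intensity.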
Assay [4] addresses Nuclear receptor subfamily 1 group I member 3 (Homo sapiens) (UniProt Q14994). The experiment in a line: qHTS assay to identify small molecule antagonists of the constitutive androstane receptor (CAR) signaling pathway (AID 1224838).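 Further: HepG2 cells stably expressing hCAR with CYP2B6 luciferase reporter stimulated by CITCO; nearly all actives have a fitted effect of over 40% in size.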 Further: potency means the concentration at half of the fitted maximal effect. In outline:
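HepG2-CYP2B6-hCAR cells; 4 h pre-incubation; cpd (15 conc) + CITCO 50 nM final; 24 h, 37 C/5% CO2; ONE-Glo, luminescence.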

For assay [5] the target is unchanged. The experiment in a line: qHTS assay to identify small molecule agonists of the constitutive androstane receptor (CAR) signaling pathway (AID 1224839).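 Further: HepG2 cells stably carrying human CAR and a CYP2B6 luciferase reporter; series mostly up to about 92 µM; nearly all actives have a fitted effect of over 15% in size.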 In outline: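 HepG2-CYP2B6-hCAR cells, 2500/well, 4 h pre-incubation; compounds 15 conc.; PK11195 0.75 uM final; 24 h, 37 C/5% CO2; ONE-Glo luciferase read.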
Assay [6] in a line: qHTS assay to identify small molecule antagonists of the estrogen related receptor signaling pathway with the pleiotropic PPARgamma coactivator (PGC) from Tox21 10K library - cell viability counter screen (AID 1224840; active means well fitted cell-killing curve with a large enough effect in the repeat runs, not every such curve was filed as active; further: nearly all actives have a fitted effect of over 40% in size). In outline: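 PGC/ERR cells, 2,000/well; 6 h pre-incubation 37 C/5% CO2; cpd in DMSO via pin tool; 17.5 h 37 C; CellTiter-Fluor, 30 min; fluorescence.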
Assay [7] in a line: qHTS assay to identify small molecule antagonists of the estrogen related receptor signaling pathway with the pleiotropic PPARgamma coactivator (PGC) from Tox21 10K library (AID 1224841; call rule not given here; further: actives are mostly falling curves and most rising ones were filed inactive; nearly all actives have a fitted effect of over 50% in size; further: potency means the concentration at half of the fitted maximal effect; on activity, negative = inhibition: series mostly up to about 92 µM). The gist of the method:
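PGC/ERR cell line, 2,000 cells/well; 6 h pre-incubation 37 C/5% CO2; compounds (DMSO) pinned in; 18 h, 37 C; One-Glo, 30 min RT; luminescence.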

The nature of assay [8]: qHTS assay to identify small molecule agonists of the estrogen related receptor signaling pathway with the pleiotropic PPARgamma coactivator (PGC) from Tox21 10K library (AID 1224842). Further: nearly all actives have a fitted effect of over 15% in size. Further: potency means the concentration at half of the fitted maximal effect. The gist of the method: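 PGC/ERR reporter cells (NTP line) were seeded 2,000 per well, rested 6 h at 37 C/5% CO2, then pin-dosed with compounds in DMSO for 18 h at 37 C; luciferase read by One-Glo luminescence after 30 min at room temperature.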

Assay [9] addresses Thyrotropin receptor (Homo sapiens) (UniProt P16473). The experiment in a line: qHTS assay to identify small molecule agonists of the thyroid stimulating hormone receptor (TSHR) signaling pathway (AID 1224843; calls by dose curve; further: nearly all actives have a fitted effect of over 45% in size). In outline: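 Cell line HEK293 with TSHR; density 800/well. Exposure 30 min RT. Readout HTRF cAMP (cAMP-d2/anti-cAMP-cryptate), 1 h RT before reading.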
The nature of assay [10]: qHTS assay to identify small molecule agonists of the hypoxia (HIF-1) signaling pathway - cell viability counter screen (AID 1224844; calls by dose curve; further: nearly all actives have a fitted effect of over 50% in size). The gist of the method: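 ME-180 HRE-bla cells, 2,000/well, 0.5% dialyzed FBS; 5 hr settle, 17 hr compound at 37C/5% CO2; CCF4-AM reporter read first, then CellTiter-Glo luminescence after 30 min RT.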
Assay [11] is described as follows: qHTS assay to identify small molecule agonists of H2AX - cell viability counter screen (AID 1224847; calls by dose curve; further: top concentration of the series differs between compounds; nearly all actives have a fitted effect of over 30% in size). In outline:
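Cells plated first: CHO-K1, 1000 per well in 10% FBS medium, incubated overnight at 37C. Then 15-point compound titration added (final DMSO 0.76%) for 3 hr. Finally CellTiter-Glo added and luminescence read.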

Assay [12] in a line: qHTS assay to identify small molecule antagonists of the estrogen related receptor (ERR) signaling pathway from Tox21 library (AID 1224848). Further: nearly all actives have a fitted effect of over 50% in size. In outline: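 Screening used an ERR reporter line supplied by NTP, exposed for 18 h at 37 C to library compounds delivered in DMSO. Signal was luciferase luminescence developed with ONE-Glo at room temperature for 30 min.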
A short description of assay [13]: qHTS assay to identify small molecule agonists of the estrogen related receptor (ERR) signaling pathway from Tox21 library (AID 1224849; calls by dose curve; further: nearly all actives have a fitted effect of over 15% in size). The gist of the method: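 ERR cells, 6 h pre-incubation 37 C/5% CO2; cpd in DMSO pinned; 18 h 37 C; ONE-Glo added, 30 min RT; luminescence read. Agonist mode, qHTS.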
Assay [14] can be described thus: qHTS RealTime-Glo MT Cell Viability Assay in HepG2 cells - 24 hour (AID 1224867). Further: nearly all actives have a fitted effect of over 50% in size. The gist of the method: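 Tox21 10K library screened in qHTS format on HepG2 cells carrying RealTime-Glo reagents. Compounds were added after a 5 h preincubation, and the luminescent signal from continuous culture was measured repeatedly during 40 h treatment.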
Assay [15] is described as follows: qHTS RealTime-Glo MT Cell Viability Assay in HEK293 cells - 32 hour (AID 1224868). Further: nearly all actives have a fitted effect of over 50% in size. Further: potency means the concentration at half of the fitted maximal effect. On activity change, negative = cytotoxic: top concentration of the series differs between compounds. The gist of the method:
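Luminescence generated by NanoLuc from substrate produced by living HEK293 cells served as the viability signal. Each value reflects the reading at its stated time point during continuous 40 h compound exposure at 37 C.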

The nature of assay [16]: A CellTox Green Cytotoxicity Assay to monitor cytotoxicity in HEK293 cells - 0 hour (AID 1224869). Further: nearly all actives have a fitted effect of over 50% in size. In outline: (§1)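 Nonlytic real-time cytotoxicity: HEK293 + CellTox Green reagent plated, 5 h preincubation, pintool compound addition (23 nL in DMSO), 37 C for 40 h, fluorescence measured at successive time points.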
Assay [17] can be described thus: qHTS RealTime-Glo MT Cell Viability Assay in HepG2 cells - 40 hour (AID 1224870). Further: nearly all actives have a fitted effect of over 50% in size. In outline: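 HepG2 cells mixed with RealTime-Glo MT reagents (NanoLuc plus cell-permeant prosubstrate) were seeded at 600 cells/well, incubated 5 h at 37 C/5% CO2, then pinned with compounds in DMSO; nonlytic luminescence tracked viability during 40 h treatment.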
Assay [18] can be described thus: qHTS assay to identify small molecule agonists of H2AX (AID 1224845; active means well fitted activation curve with a large enough effect in the signal ratio in the repeat runs, not every such curve was filed as active; the % refers to the signal ratio; further: potency means the concentration at half of the fitted maximal effect). The gist of the method:
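Wild-type CHO-K1 cells plated overnight, then exposed 3 hr at 37C to compounds at 15 concentrations (0.76% DMSO). Lysed, then HTRF anti-pH2AX(S139)-cryptate/anti-H2AX-d2 detection after 24 hr at room temperature; emissions 665 and 620 nm.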

Assay [19] can be described thus: qHTS assay to identify small molecule agonists of the hypoxia (HIF-1) signaling pathway (AID 1224846; active means well fitted activation curve with a large enough effect in the signal ratio in the repeat runs, not every such curve was filed as active; the % refers to the signal ratio). The gist of the method: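 Cell line: CellSensor HRE-bla ME-180; 2,000 cells/well; 0.5% dialyzed FBS; 5 h preincubation; DMSO compound pin transfer; 17 h, 37C, 5% CO2; CCF4-AM added; bla FRET signal scored for activation.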
Assay [20] in a line: A CellTox Green Cytotoxicity Assay to monitor cytotoxicity in HEK293 cells - 40 hour (AID 1224871). Further: nearly all actives have a fitted effect of over 45% in size. In outline: as §1
On the % scale 0 is the no-effect control and ±100 the full control effect.

Chain of Nuclear receptor subfamily 1 group I member 3 (Homo sapiens) (Q14994 whole entry, looked up): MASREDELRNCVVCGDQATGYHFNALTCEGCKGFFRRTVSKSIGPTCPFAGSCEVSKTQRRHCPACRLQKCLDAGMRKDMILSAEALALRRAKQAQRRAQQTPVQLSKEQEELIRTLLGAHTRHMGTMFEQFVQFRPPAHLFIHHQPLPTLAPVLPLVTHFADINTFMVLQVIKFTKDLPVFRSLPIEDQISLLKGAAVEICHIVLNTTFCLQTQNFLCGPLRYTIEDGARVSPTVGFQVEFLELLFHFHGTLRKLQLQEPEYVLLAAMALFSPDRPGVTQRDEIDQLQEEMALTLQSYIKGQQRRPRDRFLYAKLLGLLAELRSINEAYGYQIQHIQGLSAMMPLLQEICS
Chain of Luciferin 4-monooxygenase (Photinus pyralis) (P08659 whole entry, looked up): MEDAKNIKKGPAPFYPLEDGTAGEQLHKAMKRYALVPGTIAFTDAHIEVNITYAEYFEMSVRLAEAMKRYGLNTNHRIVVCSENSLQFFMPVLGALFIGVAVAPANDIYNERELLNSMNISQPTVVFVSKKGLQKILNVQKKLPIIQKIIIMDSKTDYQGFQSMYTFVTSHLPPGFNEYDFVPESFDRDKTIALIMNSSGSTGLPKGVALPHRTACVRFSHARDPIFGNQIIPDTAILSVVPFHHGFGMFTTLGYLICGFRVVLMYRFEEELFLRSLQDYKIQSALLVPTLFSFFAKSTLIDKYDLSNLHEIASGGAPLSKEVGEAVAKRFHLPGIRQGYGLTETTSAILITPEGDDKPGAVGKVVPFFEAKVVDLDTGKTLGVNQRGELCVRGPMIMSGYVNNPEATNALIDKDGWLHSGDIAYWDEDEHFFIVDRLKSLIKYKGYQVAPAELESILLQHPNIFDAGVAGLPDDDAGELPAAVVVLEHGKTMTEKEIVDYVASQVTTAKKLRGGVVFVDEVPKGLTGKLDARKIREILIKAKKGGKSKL
Chain of Thyrotropin receptor (Homo sapiens) (P16473 whole entry, looked up): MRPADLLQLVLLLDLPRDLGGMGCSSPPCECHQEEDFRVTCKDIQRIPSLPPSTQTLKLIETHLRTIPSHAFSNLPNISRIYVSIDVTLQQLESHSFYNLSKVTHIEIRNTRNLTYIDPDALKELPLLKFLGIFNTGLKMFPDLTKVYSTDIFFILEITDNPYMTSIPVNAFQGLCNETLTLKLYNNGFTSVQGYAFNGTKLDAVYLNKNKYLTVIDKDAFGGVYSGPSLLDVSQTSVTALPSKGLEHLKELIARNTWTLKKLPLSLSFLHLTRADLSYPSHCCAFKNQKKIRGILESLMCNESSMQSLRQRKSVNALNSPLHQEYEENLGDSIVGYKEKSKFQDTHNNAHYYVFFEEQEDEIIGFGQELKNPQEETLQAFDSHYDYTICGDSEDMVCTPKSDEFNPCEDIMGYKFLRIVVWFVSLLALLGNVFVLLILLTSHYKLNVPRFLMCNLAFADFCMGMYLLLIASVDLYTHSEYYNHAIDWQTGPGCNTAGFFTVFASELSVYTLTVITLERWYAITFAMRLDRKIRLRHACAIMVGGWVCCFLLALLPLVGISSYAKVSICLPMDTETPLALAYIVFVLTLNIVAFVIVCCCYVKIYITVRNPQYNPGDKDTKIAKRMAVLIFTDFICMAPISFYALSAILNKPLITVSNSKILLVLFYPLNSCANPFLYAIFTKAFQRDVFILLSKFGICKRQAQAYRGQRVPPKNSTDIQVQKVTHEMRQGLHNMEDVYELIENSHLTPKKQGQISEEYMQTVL

For `C[C@@H]1CCC[C@H](C)N1`, the Potency result in assay [1], in assay [4], in [5], in assay [7], in assay [8] and in assay [9] was “inactive” each time. For the same compound, the Potency entry in assay [10], in [12], in assay [15] and in assay [17] was “inactive” in each case. The compound was classed as inactive in [2], in assay [3], in assay [6], in assay [11], in [13] and in [14]. The compound was called inactive in assay [16].
Turning to `Nc1ccn([C@@H]2O[C@H](CO)[C@@H](O)C2(F)F)c(=O)n1`, the Potency entry in assay [1], in assay [5], in assay [9], in assay [10] and in assay [17] was “inactive” in each case. For the same compound, the result in assay [2], in [3], in [6], in [19], in [11] and in assay [14] was inactive. Besides, the results for the Potency in assay [4], in assay [18] and in assay [15] were 596 nM (active), 982 nM (active) and 1070 nM (active), respectively.
As for `CCCC(C)C(=O)OCC` (configuration not stated), the Potency entry in assay [1], in [4], in [5], in assay [8], in [9] and in assay [10] was “inactive” each time. For the same compound, the Potency entry in assay [18], in assay [12], in assay [15], in [17] and in [20] was “inactive” each time. The compound was called inactive in assay [2], in assay [3], in assay [6], in assay [19], in [11] and in assay [13]. Further, the compound was called inactive in assay [14].
As for `Cc1cc(C)c(N=Nc2c(O)c(S(=O)(=O)O)cc3cc(S(=O)(=O)O)ccc23)cc1C`, the activity change, negative = inhibition in assay [1] was -6.78% [at 10.5 µM]. The viability change, negative = cytotoxic in assay [2] was -15.6% [at 8.39 µM]; in [6], -4.24% [at 8.39 µM]. In addition, the activity change, negative = cytotoxicity in assay [3] was 0.232% [at 8.39 µM]; in assay [10] it was -6.32% [at 6.97 µM]; in assay [11] it was -10.4% [at 14 µM]; in assay [14], -1.15% [at 6.97 µM]. For the same compound, the activity, negative = inhibition in assay [4] was -3.25% [at 8.39 µM]; in assay [12], -9.99% [at 8.39 µM]. The figures for the activation in [5], in assay [8] and in assay [19] were 7.37% [at 8.39 µM], -8.18% [at 8.39 µM] and -0.827% [at 7.01 µM], respectively. Besides, the Potency in [7] was 959 nM (active). Moreover, the activation (H2AX phosphorylation) in [18] is 1.25% [at 14 µM]. For the same compound, in assay [13], the activity change, positive = activation is -5.16% [at 8.39 µM]. Moreover, the activity change, negative = cytotoxic in assay [17] is -8.96% [at 6.97 µM]. Besides, in assay [20], the cytotoxicity increase is 18.5% [at 6.97 µM].
`O=C(CO)[C@@H](O)[C@H](O)[C@H](O)CO`: the Potency entry in assay [1], in [4], in assay [5], in assay [7], in [9] and in [10] was “inactive” throughout. In addition, the Potency result in assay [18], in assay [12], in [15], in assay [17] and in [20] was “inactive” in each case. For the same compound, the compound was classed as inactive in [2], in assay [3], in assay [6], in [19], in assay [11] and in [13]. Besides, the compound was classed as inactive in [14] and in assay [16]. For the same compound, the Potency in [8] was 1.7 nM (active).
Regarding `C=CCCC(=O)O`, the Potency entry in assay [1], in assay [4], in assay [5], in [7], in [8] and in [9] was “inactive” in each case. The Potency result in [10], in assay [18], in assay [12], in assay [15], in [17] and in assay [20] was “inactive” each time. Further, the compound was called inactive in [2], in [3], in assay [6], in assay [19], in assay [11] and in assay [13]. The compound was called inactive in assay [14] and in assay [16].
As to `CN(C)C(=O)Oc1ccc[n+](C)c1`, the Potency result in assay [1], in assay [4], in assay [5], in assay [8], in assay [9] and in [18] was “inactive” throughout. Moreover, the Potency entry in assay [12], in [15], in [17] and in [20] was “inactive” throughout. Also, the compound was classed as inactive in [2], in [3], in [6], in [13], in [14] and in assay [16].
